{"source": "paper PMC5540273", "about": "(PLoS ONE, 2017);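 further: KINOMEscan kinase panel screen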"}
{"test_system": "LYN", "details": "concentration: 1 μM, replicates: in singlicate; n = 1", "units": {"%Inh": "%"}}
{"smiles": "COc1ccc(Nc2nccc(N3CCC(NC(=O)Nc4cccc(OC)c4)C3)n2)cc1", "note": "(stereo not drawn) [GSK1379742]", "%Inh": 0}
{"smiles": "Cc1ccc(C)c(NC(=O)NC2CCN(c3ccnc(Nc4ccc(F)cc4)n3)C2)c1", "note": "(stereo not drawn) [GSK1379720]", "%Inh": 4}
{"smiles": "c1ccc(-c2n[nH]cc2Nc2ccnc3ccccc23)nc1", "note": "[GW694077]", "%Inh": 0}
{"smiles": "COc1cc(Nc2nccc(N3CCC(NC(=O)Nc4cccc(C(C)=O)c4)C3)n2)cc(OC)c1OC", "note": "(stereo not drawn) [GSK1379753]", "%Inh": 60}
{"smiles": "O=C(Nc1cccc(-c2nn3ncccc3c2-c2ccnc(Nc3ccccc3)n2)c1)c1c(F)cccc1F", "note": "[GSK198271]", "%Inh": 99.4}
{"smiles": "c1ccc(-c2cnc3nccnn23)cc1", "note": "[AH20685]", "%Inh": 64}
{"smiles": "Cl.c1ccc(-c2ccc3c(Nc4ccc5[nH]ncc5c4)ccnc3c2)nc1", "note": "[GW440137]", "%Inh": 31}
{"smiles": "Fc1ccc(-c2ncn(C3CCNCC3)c2-c2ccnc(Oc3ccc(-c4ccccc4)cc3)n2)cc1", "note": "[SB-245391]", "%Inh": 9}
{"smiles": "Clc1ccc(-c2nn3ncccc3c2-c2ccnc(Nc3ccc4c(c3)OCCO4)n2)cc1", "note": "[GW829116]", "%Inh": 27}
{"smiles": "Cc1ccc(F)c(C(=O)Nc2cccc(-c3nn4ccccc4c3-c3ccnc(Nc4cccc(F)c4)n3)c2)c1F", "note": "[GSK361061]", "%Inh": 73}
{"smiles": "CNC(=O)c1ccccc1Nc1nc(Nc2ccc(N3CCOCC3)cc2)ncc1Cl.Cl", "note": "[GSK1576028]", "%Inh": 92.6}
{"smiles": "Cc1cccc(Nc2nc(N[C@H]3CCNC3)ncc2C(N)=O)c1.Cl", "note": "[GSK2197149]", "%Inh": 26}
{"smiles": "CCn1c(-c2nonc2N)nc2c(C#CC(C)(C)O)nc(OC[C@H](N)c3ccccc3)cc21", "note": "[GSK943949]", "%Inh": 1}
{"smiles": "COc1cc(Nc2ncc3c(C)nc(-c4cc5ccccc5[nH]4)n3n2)cc(OC)c1OC", "note": "[GW869516]", "%Inh": 26}
{"smiles": "Cl.NC(=O)c1cccc(Nc2nccc(Nc3ccc(Oc4c(Cl)cccc4Cl)c(Cl)c3)n2)c1", "note": "[GW659009]", "%Inh": 34}
{"smiles": "Cl.c1ccc(-c2ccc3c(Nc4ccc5[nH]ccc5c4)ccnc3c2)nc1", "note": "[GW440138]", "%Inh": 47}
{"smiles": "CN1CCN(CCCNc2nccc(-c3c(-c4ccc(F)cc4)nn4cc(C(F)(F)F)ccc34)n2)CC1", "note": "[GW621581]", "%Inh": 0}
{"smiles": "O=C(Nc1n[nH]c2cc(-c3ccoc3)ccc12)C1CC1", "note": "[SB-738481]", "%Inh": 11}
{"smiles": "COc1cccc(C2=C(Nc3ccc(Cl)c(C(=O)O)c3)C(=O)NC2=O)c1", "note": "[SB-390769]", "%Inh": 8}
{"smiles": "COc1cccc(-c2ccc3c(NC(=O)C4CC4)n[nH]c3n2)c1", "note": "[SB-710903]", "%Inh": 1}
{"smiles": "COc1cccc(NC(=O)NC2CCN(c3ccnc(Nc4cc(OC)c(OC)c(OC)c4)n3)C2)c1", "note": "(stereo not drawn) [GSK1379763]", "%Inh": 0}
{"smiles": "CN(C)S(=O)(=O)c1cc(-c2ccc3nccc(-c4cccc(S(N)(=O)=O)c4)c3c2)cnc1N", "note": "[GSK1669921]", "%Inh": 0}
{"smiles": "Cn1cc(-c2ccc3c(c2)CCN3C(=O)Cc2cccc(F)c2)c2c(N)ncnc21", "note": "[GSK2603358]", "%Inh": 0}
{"smiles": "COc1ccc(CNC(=O)NC2CCN(c3ccnc(Nc4ccc(F)cc4)n3)CC2)cc1", "note": "[GSK1379788]", "%Inh": 0}
{"smiles": "O=C(Nc1cccc(-c2nn3ccccc3c2-c2ccnc(Nc3cccc(F)c3)n2)c1)c1c(F)ccc(F)c1Cl", "note": "[GSK357952]", "%Inh": 83}
{"smiles": "Cl.Cl.NCC(NCc1ccc(-c2ccnc3[nH]ccc23)s1)c1ccccc1", "note": "(stereo not drawn) [GSK1321565]", "%Inh": 0}
{"smiles": "CCc1ccc(-c2ccc3c(c2)-c2c(cnn2C)S(=O)(=O)N3C)cc1", "%Inh": 0}
{"smiles": "O=C(O)C(F)(F)F.O=C(O)C(F)(F)F.O=c1[nH]ccc2nc(N[C@@H]3CCCNC3)nc(Nc3ccc(S(=O)(=O)N4CCOCC4)cc3)c12", "note": "[GSK2177277]", "%Inh": 73}
{"smiles": "Cc1occc1-c1ncc(OC[C@@H](N)Cc2c[nH]c3ccccc23)cc1-c1ccc2[nH]nc(C)c2c1.O=C(O)C(F)(F)F", "note": "[GSK682037]", "%Inh": 39}
{"smiles": "COCCOCCOc1cc2ncc3c4ccc(C#N)cc4[nH]c3c2cc1OC", "%Inh": 31}
{"smiles": "CN(C)Cc1ccc(-c2ccc3c(Nc4ccc(Oc5ccccn5)cc4)ccnc3c2)o1", "note": "[GW567148]", "%Inh": 17}
{"smiles": "Cc1ccc(C(=O)N2CC[C@@H](O)C2)cc1-n1c(C)cc(OCc2ccc(F)cc2F)c(Br)c1=O", "%Inh": 74}
{"smiles": "Cn1cc(-c2[nH]c3cc(NC(=O)[C@H](N)C4CCCCC4)cc4c3c2C=NNC4=O)cn1", "%Inh": 76}
